We go through 60 molecules from PubChem BioAssay AID488899 (Broad Institute, 2010).

The structures appear in SMILES notation. The campaign covered roughly 330,000 compounds. About 2,800 (0.85%) were called active.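 The calls were made as follows: active = mean inhibition across replicates of 60% or more, whatever share of single replicates reaches that level; inconclusive = some that reach 60%, reason not given; inactive = mean inhibition across replicates below 60%.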 The list comes from a sample in which actives are over-represented; it also holds similar structures and randomly drawn compounds.

The nature of this assay: MITF transcriptional activity suppression – cell-based, SK-MEL-5, single point, luciferase, primary screen (AID 488899). To be noted: SK-MEL-5 TRPM1 promoter luciferase, 24 h; at 12.5 µM; hits give high values.
Usually inhibition stands for the relative decrease from the control value, in per cent. With `CC1CCN(Cc2nc3c(c(=O)n(C)c(=O)n3C)n2CCc2ccccc2)CC1`, the inhibition is -2.78% (inactive).

For the molecule `CCN(CC(=O)NCCCN1CCOCC1)S(=O)(=O)c1cc(Cl)ccc1Cl`, the inhibition was 12.6% (inactive).

`CN(C)S(=O)(=O)Oc1ccccc1C(=O)Nc1ccccc1Cl`: the inhibition was -7.26% (inactive).

On to `COc1ccc(-c2cc(C(=O)NC(Cc3c[nH]c4ccccc34)C(=O)O)c(C)o2)cc1OC` (stereo not given), for which the inhibition was 9.33% (inactive).

Take `CCN1CCN(C(=O)CSc2ccc(C)cc2)CC1`: the inhibition is -21.2% (inactive).

For the molecule `COc1cc2c(cc1O)C(SC)=NC(C)(C)C2`, the inhibition was 73.8% (active).

Consider `CCOc1ccc(NC(=S)N2CCC(N(C)CC3CCCO3)CC2)cc1` (stereo not given), for which the inhibition is -2.52% (inactive).

`COc1ccc([N+](=O)[O-])cc1N(CC(O)Cn1nnc2ccccc21)S(=O)(=O)c1ccc(C)cc1` (stereo not given): the inhibition is -0.297% (inactive).

For the molecule `C=CCn1c(C)cc(C2=NNC(=NCC)SC2)c1C`, the inhibition was 98.4% (active).

With `O=C(COC(=O)CSc1nnc(-c2ccc(Cl)cc2)o1)Nc1cc(Cl)cc(Cl)c1`, the inhibition was -3.64% (inactive).

Consider `CC(=O)N1CC[n+]2c(-c3ccc([N+](=O)[O-])cc3)csc21`, for which the inhibition is -4.65% (inactive).

`COc1ccc(S(=O)(=O)N2CCC(C(=O)N3CCc4ccccc4C3)CC2)cc1OC`: the inhibition was 1.79% (inactive).

Take `CCOc1ccc(NC(=O)CCC(=O)N/N=C/c2ccc([N+](=O)[O-])s2)cc1`: the inhibition is 62.8% (active).

For `CCOc1cccc2c1OC1(CCCCC1)N1N=C(c3cccnc3)CC21` (stereo not given), the inhibition is -62.4% (inactive).

Turning to `Cc1c(Cl)c([N+](=O)[O-])nn1Cc1ccc(C(=O)N/N=C\c2cc(Cl)ccc2O)o1`, the inhibition is 65.8% (active).

For the molecule `O=C(Nc1ccc(Br)cn1)C1CCN(S(=O)(=O)c2cccs2)CC1`, the inhibition was 20.1% (inactive).

On to `O=C(CN1C(=O)c2ccccc2S1(=O)=O)N1CCc2ccccc21`, for which the inhibition was 74.1% (active).

As to `CCCCCCCCn1c2c(c(=N)c3c1CCC3)CCCC2`, the inhibition is 77.2% (active).

In the case of `CC(C)(c1ccccc1)c1ccc(OCCN)cc1`, the inhibition is -6.11% (inactive).

For the molecule `CN(CC(=O)O)C(=O)c1ccccc1`, the inhibition was -4.07% (inactive).

Consider `C/C=N/N(c1ccccc1)c1ccccc1`, for which the inhibition was 2.93% (inactive).

Consider `O=C(O)c1cc(S(=O)(=O)N(Cc2ccccc2)c2cccc(C(F)(F)F)c2)ccc1Cl`, for which the inhibition is 11.3% (inactive).

For `C=C(C)C(=O)Nc1cccc(C2=NOC3(C2)C[C@H](C(N)=O)N(C(=O)C(c2ccccc2)c2ccccc2)C3)c1` (stereo not given in full), the inhibition is 0.48% (inactive).

In the case of `COc1ccc(OC)c(Cc2cnc3nc(N)nc(N)c3c2C)c1`, the inhibition is 8.03% (inactive).

As to `CC1=Nn2c(nnc2-c2ccccc2)SC1`, the inhibition was -0.377% (inactive).

For `CC(=O)Nc1ccc(NC(=O)C(C)OC(=O)c2ccccc2C(=O)c2ccc(Cl)c([N+](=O)[O-])c2)cc1` (stereo not given), the inhibition was 75.9% (active).

On to `O=C(NNC(=O)c1ccc(-n2cncn2)c([N+](=O)[O-])c1)c1ccccc1`, for which the inhibition was -1.1% (inactive).

Consider `O=C(CSc1ccccc1F)NC1CCS(=O)(=O)C1` (stereo not given), for which the inhibition is -4.88% (inactive).

With `O=C1NC(c2ccc(-c3ccccc3[N+](=O)[O-])o2)C(C(=O)c2ccc(Cl)cc2)C(O)(C(F)(F)F)N1` (stereo not given), the inhibition is 12.2% (inactive).

Turning to `O=C(CN1CCc2ccccc2C1)Nc1cccc(S(=O)(=O)N2CCOCC2)c1`, the inhibition was 4.73% (inactive).

Consider `CC(=O)Nc1ccc(S(=O)(=O)NC2Cc3ccccc3C2)cc1`, for which the inhibition is 4.61% (inactive).

Turning to `CCOC(=O)C1CCCN(C(=O)/C=C/c2ccc(OC)cc2)C1` (stereo not given), the inhibition is -11.1% (inactive).

Take `O=C(CCl)Nc1cccc(CP(=O)(c2ccccc2)c2ccccc2)c1`: the inhibition is 5.96% (inactive).

Regarding `CCC1([N+](=O)[O-])COC(c2ccc(C(C)C)cc2)OC1` (stereo not given), the inhibition was -55.6% (inactive).

In the case of `CNC[C@H](CC1CCCCC1)NC[C@H](NCCC1CCCC1)[C@H](C)O`, the inhibition was 78.2% (active).

For the molecule `CCCCNC(=O)C(C)N(CCN(C)C)C(=O)CCCN1C(=O)NC(c2ccc(Cl)cc2)C(C(=O)OCc2ccccc2)=C1C` (stereo not given), the inhibition is 91.1% (active).

Consider `CSc1ccccc1NC(=O)c1cnc2sc(C)cn2c1=O`, for which the inhibition is -128% (inactive).

For `O=S(=O)(NCc1ccccc1Cl)c1cnc[nH]1`, the inhibition is 9.3% (inactive).

For the molecule `COc1ccccc1NC(=O)N(O)C1(C#N)CCCCC1`, the inhibition is -7.2% (inactive).

Turning to `CCn1c(CC(=O)Nc2ccc(C)cc2)nnc1SCC(=O)Nc1nc(C)cs1`, the inhibition is 6.57% (inactive).

As to `COC(=O)COc1ccc2c(=O)c(Oc3ccccc3Br)coc2c1`, the inhibition was -0.261% (inactive).

As to `NC(=O)C1(N2CCCC2)CCN(Cc2ccccc2)CC1`, the inhibition was -3.66% (inactive).

For `CN(C)CCNC(=O)c1ccc(Cl)c2cc3ccccc3nc12`, the inhibition was 74.8% (active).

`COc1ccc(/C=C/C2=CC(C)(C)NC(=S)N2)c(OC)c1`: the inhibition was 10.5% (inactive).

Take `COc1ccc2[nH]c3c(c2c1)CCN1C(=O)C(CC(=O)NCCCN(C)C)C[C@H](C(=O)N2CCOCC2)[C@@]31CCC1CCCC1` (stereo not given in full): the inhibition was -12.1% (inactive).

As to `Cc1ccc(CN(Cc2cccnc2)C(=S)Nc2cc(Cl)ccc2C)cc1`, the inhibition was 1.58% (inactive).

In the case of `COc1ccccc1NC(=O)CCCc1c[nH]c2ccccc12`, the inhibition was -1.28% (inactive).

As for `O=C(O)CCCn1c(=O)c2cccn2c2ccc(F)cc21`, the inhibition was 7.45% (inactive).

With `CN(C(=O)c1cc2c(=O)n3ccccc3nc2s1)C1CCCCC1`, the inhibition is -36.7% (inactive).

As for `COc1ccc(C(=O)OCC(=O)c2cc(C)n(CC3CCCO3)c2C)cc1[N+](=O)[O-]` (stereo not given), the inhibition is -13.5% (inactive).

Consider `CCCCN(C(=O)c1ccc(OC(F)(F)F)cc1)c1c(N)n(CCC)c(=O)[nH]c1=O`, for which the inhibition was -1.56% (inactive).

Consider `CCN(CC)S(=O)(=O)c1ccc(NC(=O)c2cccnc2Cl)c(NC(=O)c2cccnc2Cl)c1`, for which the inhibition was 74.2% (active).

Take `O=C(COC(=O)C1CCN(S(=O)(=O)c2ccc3c(c2)OCCO3)CC1)Nc1ccccc1OC(F)F`: the inhibition was -1.73% (inactive).

`CC(=O)NC(Cc1ccc(F)c(F)c1)C(=O)NC1CCN(C(=O)c2ccc(C)cc2)CC1` (stereo not given): the inhibition is 7.52% (inactive).

`Cc1cc([N+](=O)[O-])c(=O)[nH]c1C`: the inhibition was -0.774% (inactive).

For the molecule `C/C(CC(=O)NCc1ccc(Cl)cc1)=N\NC(=O)COc1ccc(C)cc1Br`, the inhibition was 40.1% (inactive).

In the case of `O=C(c1ccc2nc(N3CCOCC3)sc2c1)N1CCN(c2ccc(Cl)cc2)CC1`, the inhibition was 4.87% (inactive).

For `Cc1ccc(/C=N/NC(=O)C2=NNC(c3ccccc3)(c3ccccc3)C2)c(O)c1`, the inhibition is 76.5% (active).

Take `CC(C)c1nc2oc3c(N4CCN(C)CC4)ncnc3c2c2c1CCC2`: the inhibition is 5.53% (inactive).

Consider `CC(=O)N1CCc2ccc(N)cc21`, for which the inhibition is 6.31% (inactive).
